RecA splice inh: Mtb RecA intein splicing inhibitors, primary screen, biochemical, fluorescence, HTS; Protein RecA (Mycobacterium tuberculosis (strain ATCC 25618 / H37Rv)), P9WHJ3; cell-free RecA intein splicing; inhibition, % (no concentration beside the values); 290,000 tested, 0.75% active; in the data active means inhibition above about 30%
Target sequence (P9WHJ3 whole entry, looked up, canonical isoform): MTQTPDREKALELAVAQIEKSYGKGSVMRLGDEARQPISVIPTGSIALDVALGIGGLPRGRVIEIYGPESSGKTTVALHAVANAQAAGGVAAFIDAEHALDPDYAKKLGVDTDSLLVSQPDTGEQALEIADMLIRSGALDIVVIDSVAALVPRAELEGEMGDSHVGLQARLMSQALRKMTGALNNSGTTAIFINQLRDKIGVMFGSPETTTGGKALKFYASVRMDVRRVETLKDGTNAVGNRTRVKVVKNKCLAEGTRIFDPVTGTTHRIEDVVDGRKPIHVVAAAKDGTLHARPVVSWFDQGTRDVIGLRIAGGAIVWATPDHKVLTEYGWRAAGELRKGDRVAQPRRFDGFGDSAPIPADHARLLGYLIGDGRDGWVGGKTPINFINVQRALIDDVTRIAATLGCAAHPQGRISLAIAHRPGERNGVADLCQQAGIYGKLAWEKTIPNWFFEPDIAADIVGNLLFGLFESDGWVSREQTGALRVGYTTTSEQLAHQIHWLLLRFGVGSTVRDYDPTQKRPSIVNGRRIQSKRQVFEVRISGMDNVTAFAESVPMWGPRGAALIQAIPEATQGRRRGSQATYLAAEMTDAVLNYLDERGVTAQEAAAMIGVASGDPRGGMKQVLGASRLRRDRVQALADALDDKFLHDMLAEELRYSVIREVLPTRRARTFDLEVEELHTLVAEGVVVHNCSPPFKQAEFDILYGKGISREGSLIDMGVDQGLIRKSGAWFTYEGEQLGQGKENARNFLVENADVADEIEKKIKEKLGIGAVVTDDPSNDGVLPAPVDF
PrPC TRFRET: inhibitors of human cell surface prion protein PrPC, primary screen, cell-based, TR-FRET | AID 720596, 2013 | inhibition, % at 13.8 µM | Major prion protein (Homo sapiens), P04156 | 370,000 tested, 0.43% active | TR-FRET read-out; in the data active means inhibition above about 24%
GDH-TPI inh: GDH-TPI coupling enzyme inhibitors, primary screen, artefact control for M. tuberculosis FBA inhibitor project, biochemical, absorbance, full deck; 360,000 tested, 1.2% active; AID 588335, 2011; GDH-TPI coupled enzyme counterscreen, NADH absorbance; inhibition, % at 4.8 µM; in the data active means inhibition above about 30%
BJeLR lethal: MLPCN primary cell-based screen for lethality selective to Ras in HRASV12 cells | inhibition, % (concentration not given with the values) | AID 1554, 2009 | 300,000 tested, 0.17% active | BJeLR (HRASV12) viability, CellTiter-Glo ATP luminescence, 48 h; in the data active means inhibition above about 50%
Mtb FBA inh: Mtb FBA enzyme inhibitors, primary screen, biochemical, fluorescence, strain H37Rv. purified M. tuberculosis FBA, fluorescence read-out. inhibition, % at 1 µM. Fructose-bisphosphate aldolase (Mycobacterium tuberculosis (strain ATCC 25618 / H37Rv)), …. 360,000 tested, 2.3% active; in the data active means inhibition above about 27%
Numbers stand for hits. Rows were chosen to be rich in hits. Some 4.2% of all compounds tested hit in one or more screens of this group.

Results for CN1/C(=C\C=Nc2cc(S(=O)(=O)N3CCOCC3)ccc2N2CCOCC2)C(C)(C)c2ccccc21 ?
RecA splice inh: inactive; PrPC TRFRET: inactive; GDH-TPI inh: 41; BJeLR lethal: inactive; Mtb FBA inh: inactive

What do the screens show for `COc1ccc(/C=N/Nc2nc(-c3cccnc3)nc3ccccc23)cc1OC`?
RecA splice inh: inactive; PrPC TRFRET: inactive; GDH-TPI inh: inactive; BJeLR lethal: inactive; Mtb FBA inh: inactive

What do the screens show for `CCN(C(=O)c1cc2cc3ccc(C)cc3nc2o1)c1ccc(OC)cc1`?
RecA splice inh: inactive; PrPC TRFRET: inactive; GDH-TPI inh: inactive; BJeLR lethal: inactive; Mtb FBA inh: inactive

How did CN(C)c1ccc(C(=O)c2ccccc2)cc1 do in these assays?
RecA splice inh: inactive; PrPC TRFRET: inactive; GDH-TPI inh: 31; BJeLR lethal: inactive; Mtb FBA inh: inactive

Results for CCN1CCN(c2ncnc3c2sc(=S)n3-c2ccccc2)CC1 ?
RecA splice inh: inactive; PrPC TRFRET: inactive; GDH-TPI inh: 39; BJeLR lethal: inactive; Mtb FBA inh: inactive

How did CCOC(=O)c1cccc(-n2cccc2/C=C2\NC(=O)N(CC(=O)O)C2=O)c1 do in these assays?
PrPC TRFRET: inactive; GDH-TPI inh: 31; Mtb FBA inh: inactive

Results for O=C(/C=C/c1cccs1)NC(=S)Nc1ccc(C(=O)O)cc1 ?
RecA splice inh: inactive; PrPC TRFRET: inactive; GDH-TPI inh: 74; BJeLR lethal: inactive; Mtb FBA inh: inactive

What do the screens show for `N#Cc1ccc(/C=N/NC(=O)c2cc(-c3cccs3)nc3ccccc23)cc1`?
RecA splice inh: inactive; PrPC TRFRET: inactive; GDH-TPI inh: inactive; BJeLR lethal: inactive; Mtb FBA inh: inactive

Results for O=C(Nc1nnc(-c2cccnc2)s1)c1cccs1 ?
RecA splice inh: inactive; PrPC TRFRET: inactive; GDH-TPI inh: 42; BJeLR lethal: inactive; Mtb FBA inh: inactive

How did CN1/C(=C/C(=O)COC(=O)CN2C(=O)C3CC=CCC3C2=O)C(C)(C)c2ccccc21 (centres undefined) do in these assays?
PrPC TRFRET: inactive; GDH-TPI inh: inactive; Mtb FBA inh: inactive

How did Cc1ccc(/C=c2\sc3nc(-c4ccccc4Br)nn3c2=O)o1 do in these assays?
RecA splice inh: inactive; PrPC TRFRET: inactive; GDH-TPI inh: inactive; BJeLR lethal: inactive; Mtb FBA inh: inactive

What do the screens show for `C=C1C(=O)[C@@]23[C@H](O)C[C@@H]4C(C)(C)CC[C@H](O)[C@]4(C)[C@@H]2C[C@H](O)[C@@H]1[C@H]3O`?
RecA splice inh: inactive; PrPC TRFRET: 25; GDH-TPI inh: inactive; BJeLR lethal: inactive; Mtb FBA inh: inactive

How did CCOC(=O)C(=CNc1cc(C)ccc1C)C(=O)OCC do in these assays?
RecA splice inh: inactive; PrPC TRFRET: inactive; GDH-TPI inh: 34; BJeLR lethal: inactive; Mtb FBA inh: inactive

How did O=C(CCl)NCc1c(Cl)cccc1-n1cccc1 do in these assays?
RecA splice inh: 46; PrPC TRFRET: inactive; GDH-TPI inh: inactive; BJeLR lethal: inactive; Mtb FBA inh: inactive

Results for COC(=O)[C@]1(CNC(=O)Nc2ccc(C)c(Cl)c2)CC(=O)N(C)[C@@H]1c1ccccc1 ?
PrPC TRFRET: inactive

How did O=C(O)c1cnn2c(C(F)(F)F)cc(-c3ccco3)nc12 do in these assays?
RecA splice inh: inactive; PrPC TRFRET: inactive; GDH-TPI inh: 39; BJeLR lethal: inactive; Mtb FBA inh: inactive

What do the screens show for `CCOC(=O)C1(C(=O)OCC)Cc2c([nH]c3ccccc23)[C@]2(N1)C(=O)N(C)c1ccc(Br)cc12`?
PrPC TRFRET: inactive

What do the screens show for `Cc1cc(N2CCOc3ccccc32)nc2ccccc12`?
PrPC TRFRET: inactive

What do the screens show for `Cc1cccc(N(CC(=O)N/N=C/c2cc([N+](=O)[O-])ccc2Cl)S(C)(=O)=O)c1C`?
RecA splice inh: inactive; GDH-TPI inh: inactive; BJeLR lethal: inactive; Mtb FBA inh: 34

Results for Cn1cccc1/C=N/n1c(-c2ccc(C(C)(C)C)cc2)n[nH]c1=S ?
RecA splice inh: inactive; PrPC TRFRET: inactive; GDH-TPI inh: inactive; BJeLR lethal: inactive; Mtb FBA inh: inactive

Results for Cc1ccc(-n2nc(C)c3c2OC(N)=C(C#N)C3c2ccccc2F)cc1 (centres undefined) ?
RecA splice inh: 43; PrPC TRFRET: inactive; GDH-TPI inh: inactive; BJeLR lethal: inactive; Mtb FBA inh: inactive

What do the screens show for `C=C1C(=O)[C@@]23[C@H](O)C[C@@H]4C(C)(C)CC[C@H](O)[C@@]4(C)[C@@H]2CC[C@@H]1[C@H]3O`?
RecA splice inh: inactive; PrPC TRFRET: 71; GDH-TPI inh: inactive; BJeLR lethal: inactive; Mtb FBA inh: inactive

What do the screens show for `Cc1ccc(N2C(=O)C(Cl)=C(N3CCCCCC3)C2=O)cc1`?
RecA splice inh: inactive; PrPC TRFRET: inactive; GDH-TPI inh: inactive; BJeLR lethal: inactive; Mtb FBA inh: inactive

How did Cc1cc(Cl)c(S(=O)(=O)N2CCCCCC2)cc1OCC(=O)NC1CCCCC1 do in these assays?
RecA splice inh: inactive; PrPC TRFRET: inactive; GDH-TPI inh: inactive; BJeLR lethal: inactive; Mtb FBA inh: inactive

Results for C[C@H]1[C@@H](OC(=O)Nc2ccc(C#N)cc2)CC[C@@]23CCCN2C(=O)CCC[C@@H]13 ?
PrPC TRFRET: inactive

What do the screens show for `COc1cc(OC)cc(C(=O)c2c(C)c(C#N)c3ccccn23)c1`?
RecA splice inh: inactive; PrPC TRFRET: inactive; GDH-TPI inh: inactive; BJeLR lethal: inactive; Mtb FBA inh: inactive

Results for CCCCC1(C)Nc2ccccc2-c2nc3ccccc3n21 (centres undefined) ?
RecA splice inh: inactive; PrPC TRFRET: inactive; GDH-TPI inh: inactive; BJeLR lethal: inactive; Mtb FBA inh: active

How did COc1ccccc1C1C(C(=O)c2cc3ccccc3o2)=C(O)C(=O)N1c1cc(C)on1 (centres undefined) do in these assays?
RecA splice inh: inactive; PrPC TRFRET: inactive; GDH-TPI inh: 31; BJeLR lethal: inactive; Mtb FBA inh: inactive

How did CCOc1cc(/C=N/n2cnnc2)ccc1OCC(=O)Nc1ccccc1OC do in these assays?
RecA splice inh: inactive; PrPC TRFRET: inactive; GDH-TPI inh: inactive; BJeLR lethal: inactive; Mtb FBA inh: inactive

How did CCC(CC)C1C(C#N)=C(N)Oc2n[nH]c(C)c21 (centres undefined) do in these assays?
RecA splice inh: inactive; PrPC TRFRET: inactive; GDH-TPI inh: inactive; BJeLR lethal: inactive; Mtb FBA inh: inactive

How did CC(=O)Nc1ccc(C(C#N)=Cc2ccc(N(C)CCC#N)cc2)cc1 do in these assays?
PrPC TRFRET: inactive; GDH-TPI inh: 31; Mtb FBA inh: inactive

Results for O=C(O)c1cc(-c2cc(C(=O)O)c3ccccc3n2)ccc1O ?
PrPC TRFRET: inactive; GDH-TPI inh: 33; Mtb FBA inh: inactive

What do the screens show for `Cc1ccc(-c2nc(C3CCCN(S(=O)(=O)c4ccc(Cl)s4)C3)no2)cc1` (centres undefined)?
PrPC TRFRET: inactive

What do the screens show for `CC(C)c1cc(Cn2c3ccccc3c(=O)n2C(C)Cn2cc(-c3ccc(C(C)(C)C)cc3)nn2)on1` (centres undefined)?
PrPC TRFRET: inactive

Results for Cc1c(NC(=S)N/N=C/c2ccc([N+](=O)[O-])cc2O)c(=O)n(-c2ccccc2)n1C ?
RecA splice inh: inactive; PrPC TRFRET: inactive; GDH-TPI inh: 48; BJeLR lethal: inactive; Mtb FBA inh: inactive
